Screening results from PubChem BioAssay.
The list is not random: actives were taken first. Their share in the collection is about 2.6%.
AmpC inh det = inhibitors of E. coli AmpC beta-lactamase with detergent. P00811. purified AmpC, nitrocefin hydrolysis with detergent. Potency, µM (titrated, usually from 28.7 µM), inactives show at the top dose activity change, negative = inhibition. actives 0.09% (n = 71,000). AID 584; active = well fitted curve in the direction sought with a large enough effect; inconclusive = small, poorly fitted or top-dose-only effect; also: % is scaled to controls: 0 for no effect and ±100 for the full control effect
Target sequence (P00811 whole entry, looked up): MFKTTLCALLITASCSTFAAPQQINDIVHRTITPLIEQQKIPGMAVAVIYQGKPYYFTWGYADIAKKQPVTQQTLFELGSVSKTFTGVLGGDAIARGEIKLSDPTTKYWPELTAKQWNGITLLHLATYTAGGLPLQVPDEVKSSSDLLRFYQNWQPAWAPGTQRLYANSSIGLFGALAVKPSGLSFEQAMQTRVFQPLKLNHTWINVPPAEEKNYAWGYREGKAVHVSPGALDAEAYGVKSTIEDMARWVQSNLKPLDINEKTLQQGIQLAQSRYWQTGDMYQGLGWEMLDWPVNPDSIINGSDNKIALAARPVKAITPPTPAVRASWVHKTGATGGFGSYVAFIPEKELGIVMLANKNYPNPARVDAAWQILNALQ
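E. coli AmpC (5.3 nM) in 20 mM phosphate pH 7.0 with 0.01% Triton X-100, preincubated 15 min RT with compound; nitrocefin (2 uL of 800 uM stock) hydrolysis followed by 480 nm absorbance every 20 s over 4 min.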
AmpC nodet inh = AmpC beta-lactamase inhibition, detergent-free assay | actives 1.8% (n = 71,000) | Potency, µM (highest dose often 28.7 µM), inactives show top-dose activity change, negative = inhibition | P00811 | AmpC nitrocefin hydrolysis, absorbance 480 nm, no detergent; also: % of control where 0% means no effect
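AmpC in 20 mM phosphate buffer pH 7.0 was preincubated 15 min at room temperature with compounds. Nitrocefin (800 uM stock) was then added and hydrolysis followed at 480 nm every 20 s for 4 min.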
Anthrax LT inh = blocks cellular internalization of anthrax lethal toxin. Cells, anthrax lethal toxin internalization, FRET ratio (460/530). Potency, µM (doses to about 40 µM), for inactives: top-dose activity change, negative = inhibition, usual class: inhibitors. actives 0.67% (n = 70,000); also: % is scaled to controls: 0 for no effect and ±100 for the full control effect; nearly all actives have a fitted effect of over 50% in size
Prx2 Sm inh = inhibitors of Schistosoma mansoni peroxiredoxin 2; S. mansoni Prx2 activity coupled to TGR/GSH (TGR is thioredoxin glutathione reductase), NADPH fluorescence loss, qHTS; Potency, µM; actives 0.07% (n = 65,000); AID 448
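Prx2 inhibition was measured as reduced NADPH consumption when electrons flowed from NADPH through TGR and glutathione to Prx2 and H2O2. Plates were read kinetically over 8 min; enzyme reagents were held at 4 deg C during dispensing.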
Active calls of the source: *; ? = inconclusive; . = no result shown; ! = a repeat was not active; [ ] = remark or other dose. Unless noted, calls follow the shape of the full dose curve. Potency is read from the fitted curve at half-maximal effect.

SMILES	AmpC inh det	AmpC nodet inh	Anthrax LT inh	Prx2 Sm inh
Nc1ncnc2nc(N3CCN(CCO)CC3)[nH]c12	-2.8%[5.75 µM]	3.7%[5.75 µM]	8.2%[8 µM]	>57
C=C(C)COc1ccc(-c2n[nH]c(C)c2Oc2ccccc2OC)c(O)c1	6.3%	-15.9%	10µM*	>57
COc1ccc(S(=O)(=O)N(CCCN2CCCC2=O)Cc2cc3c(C)cc(C)cc3[nH]c2=O)cc1	1.3%	177.5%	3.6%	20.4*
COc1cc(OC)c(C2CC(=O)N3CN(c4ccccc4C)CSC3=C2C#N)cc1OC (centres undefined)	-10.9%	13.7%	.	>57
COC(=O)c1cc(-c2ccc(Br)cc2)on1	11.0%	3.98µM*[single pt active]	-16.3%	>57
CCOC(=O)C1CCCN(c2c(NCC3CCCO3)c(=O)c2=O)C1 (centres undefined)	11.4%	3.16µM*[single pt active]	-6.0%	>57
Clc1cc(Cl)cc(Cl)c1	11.4%	-2.4%	-1.0%	.
CN(C)c1ccnc(SCc2ccccc2Cl)c1C#N	-2.8%	-1.5%	7.94µM*	>57
Cc1c(C)c2c(c(C)c1O)CC[C@@](C)(C(=O)O)O2	0.1%[12.8 µM]	3.7%[12.8 µM]	-4.7%[3.58 µM]	>57
O=C(c1ccncc1)N1CCC2(CC1)CN(Cc1cc(C(F)(F)F)cc(C(F)(F)F)c1)C2	22.9%	-5.5%	12.6µM*	>57
COc1ccc(S(=O)(=O)n2nc(-c3cc(OC)c(OC)c(OC)c3)cc2N)cc1OC	6.1%	129.7%	16.3%	>57
CCCCN1CCC[C@@H]1CNC(=O)c1cc(C#N)c2ccccc2c1OC	-2.8%	26.6%	?	>57
Cc1cc(=O)[nH]c(SCc2cc(=O)n3nc(C)sc3n2)n1	13.8%	3.98µM*[single pt active]	0.6%	>57
COc1ccc(-c2cnc(SCC(=O)Nc3ccc4c(c3)OCO4)n2Cc2ccco2)cc1	-3.2%	-11.1%	?	>57
N[C@@H](CC1=CS(=O)(=O)c2ccc(Cl)cc21)C(=O)O	-2.4%[5.75 µM]	-11.2%[5.75 µM]	9.0%[8 µM]	>57
COCCn1c(=O)cnc2cnc(OC)nc21	0.4%	2.1%	-0.6%	>57
Cc1c(NC(=O)NCCN2C(=O)C3C4C=CC(C4)C3C2=O)c(=O)n(-c2ccccc2)n1C (centres undefined)	15.7%	3.98µM*[single pt active]	3.2%	>57
CN1CCc2nc(N)nc(-c3nc(N)nc4c3CN(C)CC4)c2C1	-0.1%[5.75 µM]	-2.4%[5.75 µM]	-3.0%[8 µM]	>57
Cn1cccc1Cc1nnc(SCC(=O)NC2CCCC2)n1-c1ccc(F)cc1	15.4%	3.98µM*[single pt active]	-24.4%	>57
Cc1cc(NC(=O)C2COc3ccccc3O2)no1 (centres undefined)	10.8%	3.98µM*[single pt active]	8.3%	>57
Cc1c(NC(=O)CCCCCN2C(=O)C3C4C=CC(C4)C3C2=O)c(=O)n(-c2ccccc2)n1C (centres undefined)	10.9%	2.51µM*[single pt active]	1.7%	>57
CC(=O)c1nccs1	10.9%	-0.2%	?	.
CC(C)[C@@H](CC(=O)N[C@@H]1CCCC[C@H]1C(=O)N[C@H](CC(=O)N[C@@H](CCC(=O)O)CC(=O)O)Cc1ccccc1)NC(=O)C[C@H](Cc1c[nH]c2ccccc12)NC(=O)[C@@H]1CCCC[C@H]1N	15.1%	139.8%	-17.2%	>57
O=C(N/N=C1/C[C@@H](O)[C@@H](O)[C@@H]2[C@@H]3C(=O)N(C[C@@H]4CCCO4)C(=O)[C@H]3CC[C@@H]12)OCc1ccccc1	.	.	3.7%[1.6 µM]	.
COc1ccc(-c2nnc(NC(=O)c3ccc(S(=O)(=O)N4CCCc5ccccc54)cc3)o2)cc1	8.9%	12.6µM*	-12.8%	>57
SMILES	AmpC inh det	AmpC nodet inh	Anthrax LT inh	Prx2 Sm inh
O=C1C[C@@H](O)[C@@H](O)[C@@H]2[C@H]3C(=O)N(c4ccc(F)cc4F)C(=O)[C@@H]3CC[C@H]12	.	.	-5.2%[8 µM]	.
Cc1cc(C(=O)CSc2nnc(-c3ccco3)o2)c(C)n1Cc1ccco1	-2.7%	28.3%	-6.1%	>57
CCn1cc(C(=O)NCCCN2CC(C)CC(C)C2)c(=O)c2cc(S(=O)(=O)N(C)C)ccc21 (centres undefined)	12.8%	3.16µM*[single pt active]	-19.4%	>57
CC1(C)S[C@@H]2[C@H](NC(=O)C3(N)CCCCC3)C(=O)N2[C@H]1C(=O)O	0.0126µM*	0.00631µM*	-12.4%[3.58 µM]	>57
O=C(c1ccccc1)N1CCN(Cc2ccccc2Br)CC1	-5.0%	38.1%	2.8%	>57
C=CCSc1nnc(Cc2cc(=O)[nH]c(=O)[nH]2)n1-c1cc(C)ccc1C	13.6%	4.0%	-26.1%	>57
